From PubChem BioAssay
ARNT-TACC3 inh – ARNT/TACC3 interaction disruption. Q9Y6A5. AlphaScreen His-ARNT PAS-B/GST-TACC3 binding, luminescence; TACC3 fragment carries E629A point mutation. inhibition, % at 9.99 µM. actives 0.66% (n = 390,000);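 active = mean inhibition of replicates at least 50% and at least half of replicates each reaching 50%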
F508del corr – correctors of CFTR F508del function in bronchial epithelial cells. actives 0.36% (n = 350,000). activity (quench increase), % at 7.58 µM. CFBE cells, YFP halide quenching; stimulated with forskolin plus potentiator P3; % fluorescence drop versus neutral controls;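 active = mean added fluorescence quench of at least 8% versus neutral control, with both replicates also reaching 8%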;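 also: cells transiently co-express mutant CFTR-F508del with the halide-sensitive YFP; corrector assay measuring rescue of mutant channel to the surface after 24 h compound exposure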
C2C12 statin – suppression of simvastatin myotoxicity; rescue of ATP level, % at 7.49 µM; C2C12 myotubes + simvastatin, ATP luminescence, 48 h; scaled: DMSO 0, geranylgeraniol control 100; actives 0.78% (n = 330,000); AID 602340;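 active = mean ATP rescue above about 67%, or every replicate alone reaching that limit, limit read from the data, passing the limit was not always enough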;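 also: myotubes were challenged with 10 µM simvastatin during compound exposure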
PglD DTNB – PglD (C. jejuni) enzyme inhibition. purified PglD enzyme, DTNB colorimetric CoA detection. actives 0.098% (n = 360,000). AID 602405. inhibition, % at 12.5 µM; in the data active = inhibition above about 16%, passing the limit was not always enough
Hits are given with their value; - = inactive; . = no result given; ! = not confirmed by another sample. Compounds with a hit are over-represented: about 1.4% of the library has one in this group of screens.

SMILES | ARNT-TACC3 inh | F508del corr | C2C12 statin | PglD DTNB
O=C(C[C@@H]1C[C@@H]2c3cc(NC(=O)C4CCC4)ccc3O[C@@H]2[C@@H](CO)O1)NCc1cc(F)ccc1F | - | - | - | -
O=C(NCCCN1CCc2ccccc2C1)Nc1ccc(Cl)cc1 | - | . | 87 | -
Cc1nn(-c2ccccc2)c(C)c1-c1cc(C(=O)N/N=C/c2ccc(O)cc2)[nH]n1 | . | - | . | .
CCn1c(SCC(=O)c2ccc(Br)cc2)nnc1C(C)NC(=O)Cc1ccc(OC)cc1 (configuration not stated) | - | . | - | -
CCN1[C@@H]2c3ccc(/C=C/c4ccccc4)c(=O)n3C[C@@H]2[C@@H](CO)[C@@H]1C(=O)N(C)C | - | - | - | -
COc1cc(C)c(S(=O)(=O)n2ccc(C)n2)cc1C | - | . | 113 | -
CCC(=O)N1CC(=O)N2[C@H](CO)[C@@H](c3ccc(-c4ccccc4C)cc3)[C@H]2C1 | . | - | . | .
CCCCCCOC(=O)CCc1c(C)nc(N)[nH]c1=O | - | . | 98 | -
COc1ccc(OC)c(Nc2cc(C)nc3ccc(C)cc23)c1 | - | 12 | - | -
COC(=O)c1c(CC[C@@H](CO)NC(=O)N[C@H](Cc2ccccc2)Cn2cc(-c3ccccn3)nn2)oc(C(C)=O)c1C(=O)OC | 22 | - | . | -
COCCNC(=S)N(CCO)Cc1cc2cc3c(cc2[nH]c1=O)OCCO3 | 48.7 | - | - | -
N#Cc1cc2c(nc1SCC(=O)N1CCCCC1)CCCC2 | - | . | - | -
COc1ccc(NC(=O)Nc2ccc(N3CCOCC3)c3nonc23)c(OC)c1 | - | - | . | .
COc1ccc(-c2nn(-c3ccccc3)cc2C(=O)NC(=S)NNC(=O)c2ccncc2)cc1 | 46 | - | - | -
Cc1ccc(S(=O)(=O)N[C@H]2CC[C@H](CCn3cc(-c4cccc(F)c4)nn3)O[C@@H]2CO)cc1 | - | - | - | -
COc1cccc(CNC(=O)CCC2CCCN(C(=O)c3cccc(Cl)c3)C2)c1 (configuration not stated) | - | - | - | -
COCCn1c(-c2ccccc2)cnc1N | 51.4 | . | - | .
Cc1ccc(S(=O)(=O)CCC(=O)Nc2cccc(Cl)c2)cc1 | - | - | 108 | -
Cc1ccccc1OCC(=O)OCC(=O)NCCc1ccccc1 | - | 15 | - | -
CC(SCc1cn2cc(Cl)ccc2n1)C(=O)O (configuration not stated) | - | . | 107.8 | .
C[C@@H]1CCCCO[C@H](CN(C)Cc2ccc(Cl)c(Cl)c2)[C@@H](C)CN([C@@H](C)CO)C(=O)c2cc(NS(=O)(=O)c3ccc(Cl)cc3)ccc2O1 | . | 12 | . | .
CSCCC1NC(=O)C(C(C)=NNC(N)=O)=C1O (configuration not stated) | 74 | - | . | .
COc1ccc(S(=O)(=O)Nc2ccc3c(c2)C(=O)N([C@@H](C)CO)C[C@H](C)[C@H](CN(C)Cc2ccc(Cl)c(Cl)c2)OCCCC[C@@H](C)O3)cc1 | - | 8.0 | - | -
Oc1c(I)cc(Cl)c2cccnc12 | - | - | - | -
CO[C@@H]1CN(C)C(=O)c2ccc(NC(=O)C3CCCC3)cc2OC[C@H](C)N(CC2CC2)C[C@H]1C | - | - | - | -
SMILES | ARNT-TACC3 inh | F508del corr | C2C12 statin | PglD DTNB
CCC1S/C(=C(\C#N)C(=O)NCc2ccco2)N(c2ccc(F)cc2)C1=O (configuration not stated) | - | . | - | -
N#C/C(C(=O)N1CCCCC1)=C1/N=C(NC(=O)c2ccc(F)cc2)c2ccccc21 | - | - | 86.5 | -
COCC(=O)N1C[C@@H]2[C@H](c3ccccc31)[C@H](CO)N2C(=O)Nc1ccccc1Cl | - | - | - | -
CCCCC1(C2CCCC2)NC(=O)NC1=O (configuration not stated) | - | 12 | - | -
O=C(C[C@@H]1CC[C@H]2[C@@H](COC[C@@H](O)CN2CCC(F)(F)F)O1)NCc1ccc(Oc2ccccc2)cc1 | - | - | - | -
N#Cc1ccc(-c2ccc(C3[C@@H]4CN(C(=O)C5CCC5)C[C@H]3N4)cc2)cc1 (some centres not stated) | . | 10! | . | .
CN1CCN(c2oc(-c3ccco3)nc2S(=O)(=O)c2ccccc2)CC1 | - | . | - | -
C[C@@H]1CN([C@H](C)CO)C(=O)c2cc(/C=C/c3ccccc3)cnc2O[C@H]1CN(C)C(=O)Cc1cccnc1 | - | - | - | -
CCOC(=O)N1CCN(c2c(N3CCN(C(=O)OCC)CC3)c(=O)c2=O)CC1 | - | - | - | -
CO[C@H]1CN(C)C(=O)c2cc(NC(=O)NC(C)C)ccc2OC[C@H](C)N(C)C[C@@H]1C | - | - | - | -
Cc1nn(S(=O)(=O)c2ccc(Cl)cc2)c(C)c1Sc1ccc([N+](=O)[O-])cc1 | - | 14.9 | . | -
COCC(=O)N(C)C[C@@H]1Oc2cc(-c3ccc(C)cc3)ccc2S(=O)(=O)N([C@@H](C)CO)C[C@@H]1C | - | - | - | -
c1coc(-c2nc3ccccc3s2)c1 | - | 11.3 | 119.5 | -
Cc1ccc(S(=O)(=O)Nc2cccc3ncccc23)cc1 | - | - | - | -
Cc1cc(C)nc(N/N=C/c2sccc2C)n1 | - | - | . | .
CCC(=O)N(C)C[C@H]1Oc2ncc(-c3ccc(C(=O)N(C)C)cc3)cc2C(=O)N([C@@H](C)CO)C[C@H]1C | - | - | - | -
COc1ccc(S(=O)(=O)n2ccc(C)n2)cc1C | - | - | - | -
COc1ccc(S(=O)(=O)Nc2ccc3c(c2)CC(=O)N([C@@H](C)CO)C[C@@H](C)[C@@H](CN(C)S(=O)(=O)c2cccs2)O3)cc1 | - | - | - | -
COCC(=O)N1CC2(CCN(C(=O)CN3CCOCC3)CC2)c2c([nH]c3cc(OC)ccc23)[C@H]1CO | . | - | . | .
Nc1ccc(C(=O)Nc2ccc3cc(S(=O)(=O)O)ccc3c2)cc1 | - | - | 93 | -
O=C(Nc1ccc(F)cc1)Nc1ccc(N2CCOCC2)c2nonc12 | - | 11 | . | .
O=C(CSc1nc(NS(=O)(=O)c2ccccc2)cc(=O)[nH]1)Nc1cccc(C(F)(F)F)c1 | - | - | - | -
CNC[C@H]1Oc2c(NC(=O)C3CCOCC3)cccc2C(=O)N([C@@H](C)CO)C[C@@H]1C | . | - | - | -
